Screening results from PubChem BioAssay.
This is a sample that favours compounds with a hit; in the whole collection about 4.6% have one here.
UCHL1 block: inhibitors of human UCHL1 deubiquitinase. P09936. purified UCHL1, Ub-rhodamine cleavage fluorescence. inhibition, % at 20 µM. 47,000 compounds, 0.2% hits. AID 1645859
Target sequence (P09936 whole entry, looked up): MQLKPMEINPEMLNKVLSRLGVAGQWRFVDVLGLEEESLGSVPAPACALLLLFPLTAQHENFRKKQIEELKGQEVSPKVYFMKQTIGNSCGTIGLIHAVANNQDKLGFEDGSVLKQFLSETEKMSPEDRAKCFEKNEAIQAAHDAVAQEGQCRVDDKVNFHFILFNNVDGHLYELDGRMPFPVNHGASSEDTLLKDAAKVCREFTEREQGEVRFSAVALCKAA
USP8 inh: blocks human USP8 ubiquitin-rhodamine cleavage. P40818. purified USP8, Ub-rhodamine cleavage fluorescence, 30 min. inhibition, % at 20 µM. 47,000 compounds, 4.2% hits. AID 1645853
USP10 block: blocks human USP10 ubiquitin-rhodamine cleavage; inhibition, % at 20 µM; Q14694; 47,000 compounds, 1.1% hits; purified USP10, Ub-rhodamine fluorescence, 60 min
USP7 block: inhibitors of human USP7 deubiquitinase; Q93009; purified USP7, Ub-rhodamine cleavage fluorescence; inhibition, % at 20 µM; 47,000 compounds, 0.3% hits; AID 1645854
* marks the source's active call; other numbers are inactive results; . = no result given. Cut-off read from the data, not from the text of the source: active = inhibition above about 30%; inactive = the rest.

SMILES | UCHL1 block | USP8 inh | USP10 block | USP7 block
CCOC(=O)c1cc2c(ccn2C)n1CC(=O)NC(c1ccccc1)c1ccccc1 | -1.7 | 65.1* | -5.5 | -2.1
COCCn1c(CCC(=O)NCCc2ccc(OC)cc2OC)nc2cccnc21 | -5.6 | -5.5 | -8.3 | -5.4
Cc1ccc(Cn2c(=O)n(CCC(=O)NCCc3ccccc3)c(=O)c3ccccc32)cc1 | 2.9 | 33.8* | 15.3 | 9.9
O=C(O)Cn1cc(C(=O)C2CC2)c2ccccc21 | -3.3 | 0.1 | -0.7 | -0.4
C/C(=C\Cc1c(O)cc(C)c(C=O)c1O)CC[C@@]1(C)[C@H](C)CCC(=O)[C@@H]1C | 8.9 | 13.4 | 37.5* | 10.2
COc1cc(OCC(=O)NC(C)C)cc2c1C(=O)O[C@@H](C)CCCC(=O)CCCCC2 | 0.1 | 1.1 | -3.4 | 3.2
CN(CC(=O)Nc1ccc(Cl)cc1)c1cnn(-c2nc3ccccc3[nH]2)c(=O)c1Cl | 3.5 | 30.4* | 25.0 | 17.1
COC(=O)c1nn(-c2ccc(Cl)cc2)c(=O)cc1Sc1ccc(C)cc1 | 1.5 | 52.9* | 5.2 | -9.4
CC(C)c1ccc(NC(=O)c2cc3ncc(Br)cn3n2)cc1 | 14.2 | 61.1* | 25.7 | -128.0
Cc1ccc2nc(NC(=O)CSc3nnc(-c4ccncc4)n3C3CC3)sc2c1 | -0.9 | -1.2 | -1.7 | 1.6
O=C(CN1CCN(S(=O)(=O)c2ccc3c(c2)OCCCO3)CC1)N1CCCc2ccccc21 | 1.7 | 0.1 | -2.2 | -0.1
Cc1ccc(Cn2c(=O)c3ncccc3n(CC(=O)NCc3ccc(F)cc3)c2=O)cc1 | 3.5 | 81.4* | 33.5* | 3.3
CCN(Cc1cc2ccccc2[nH]c1=O)C(=O)c1cc(OC)c(OC)c(OC)c1 | -1.4 | -14.6 | -1.7 | -0.5
Cc1ccc(C(=O)NCCc2nc(-c3ccc4c(c3)OCO4)n[nH]2)cc1F | 2.0 | 31.9* | 1.1 | -13.0
Cc1ccc(NC(=O)Cn2c(=O)n(CCCCC(=O)NCc3ccco3)c(=O)c3ccccc32)cc1C | -1.0 | 12.8 | 19.3 | 1.0
COc1ccccc1NC(=O)Cn1cc(C(=O)c2ccc(C)cc2)c(=O)c2cc(C)ccc21 | 2.8 | 16.5 | 0.0 | 8.4
Cc1ccc(-c2csc(-c3nnn(-c4cccc(Cl)c4)c3N)n2)cc1 | 0.0 | 42.4* | 0.6 | -22.8
O=C(Oc1ccccc1Br)c1cc(-c2ccc3c(c2)OCCO3)on1 | -3.9 | 51.7* | -6.9 | -74.1
O=C(Nc1cccc(-c2noc(C3CCC3)n2)c1)C1CC(=O)N(c2ccccc2)C1 (configuration not stated) | 0.5 | 41.6* | 10.6 | -1.4
Cc1ccc(-c2cn3ccsc3n2)cc1 | -0.3 | -22.3 | 0.4 | -2.0
COc1ccc(NC(=O)CN2CC(C)Sc3ccccc32)cc1 (configuration not stated) | 1.4 | 43.7* | -4.1 | 2.0
O=C1CC(c2ccco2)Cc2nc(N3CCc4ccccc43)ncc21 (configuration not stated) | 3.7 | 39.5* | -1.2 | 7.1
O=C(COC(=O)c1n[nH]c2ccccc12)Nc1ccc(N2CCCCC2)cc1 | 0.2 | 4.7 | 3.6 | 11.0
COc1cccc(CN2C(=O)c3cc4ccccc4n3CC2(C)C(=O)NC2CCCC2)c1 (configuration not stated) | 5.6 | 35.5* | 17.8 | 5.3
CC(C)(NC(=O)Cc1ccccc1)c1nc2c(c(C(N)=O)n1)OCO2 | 1.1 | -1.5 | 0.2 | .
SMILES | UCHL1 block | USP8 inh | USP10 block | USP7 block
COc1ccc(OC)c(-c2cn3ccn(-c4ccc(F)c(Cl)c4)c(=O)c3n2)c1 | 22.1 | 94.2* | 30.5* | -57.2
COc1cc(C)cc2c1C(=O)c1c(cc(O)c(Cl)c1O)C2=O | 72.7* | -18.2 | 5.0 | 71.5*
Cc1c(Cl)cccc1NC(=O)CSc1nc2cn(C)nc2c(=O)n1CC1CC1 | 0.8 | 42.7* | -3.8 | -11.3
O=C(NCCc1ccccc1F)c1ccc(N2C(=O)CCS2(=O)=O)cc1 | -0.2 | 11.8 | 5.9 | 0.7
O=C1NCC2(CCC(C(=O)N3CCC(O)CC3)CC2)Oc2ccc(Cl)cc21 (configuration not stated) | 0.6 | 0.0 | 0.2 | 4.3
Cc1c(CN2CCC3(CC2)Nc2ccccc2C2=NCCN23)cnn1C | -0.7 | 0.5 | -4.0 | 2.0
Cc1cc(NC(=O)c2cccc(N3CCOCC3)n2)n(-c2ccc(Cl)cc2)n1 | 0.6 | 52.0* | 8.0 | 8.0
Cc1ccc(S(=O)(=O)c2c[nH]c3cc(F)ccc3c2=O)cc1F | -0.4 | 68.8* | 11.0 | 15.4
Cc1nc2cc3c(cc2n1CC(=O)N1CCCCC1)OCCO3 | 3.0 | 13.7 | 1.3 | 3.8
